Assay outcomes from PubChem BioAssay.
Pf growth 96h – P. falciparum growth inhibition at 96 hour, primary screen for plastid delayed-death inhibitors. P. falciparum luciferase reporter growth, 96 h. Potency, µM (titrated, usually from 28.7 µM), for inactives: top-dose activity change, negative = inhibition, most hits filed as inhibitors. 320,000 tested, 6.9% active. AID 504834; further: on the % scale 0 is the no-effect control and ±100 the full control effect
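Cell-based qHTS: luciferase-tagged P. falciparum in erythrocytes (2% hematocrit, 0.05% parasitemia final) incubated with compounds for 96 hours, 37 C, 5% CO2; luciferase detection reagent then added and luminescence measured.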
Pf growth 48h – inhibits P. falciparum growth in the first generation, 48 h; P. falciparum luciferase growth in erythrocytes, 48 h; AID 504832; Potency, µM (top dose mostly 28.7 µM), inactives show top-dose activity change, negative = inhibition, usual class: inhibitors; 310,000 tested, 5.9% active; further: on the % scale 0 is the no-effect control and ±100 the full control effect
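Luciferase-expressing P. falciparum in infected erythrocytes (2% hematocrit, 0.1% parasitemia final) in RPMI 1640/0.5% Albumax were exposed to compound for 48 hours at 37 C, 5% CO2; growth read as luminescence.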
NS1 inh – influenza NS1 inhibition; 270,000 tested, 0.4% active; AID 2326; Potency, µM (doses to about 46.1 µM), without a hit: top-dose activity, positive = more growth; calls by dose curve; further: actives are rising curves; nearly all actives have a fitted effect of over 50% in size
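Compounds were scored for reversing the slow growth caused by influenza A NS1 in S. cerevisiae, measured by optical density at 600 nm. Assay medium contained 2% galactose at pH 6.0; NS1-free yeast of the same strain were the positive control.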
Sm TGR inh – S. mansoni TGR enzyme inhibition; 360,000 tested, 3% active; Potency, µM (titrated, usually from 114 µM), without a hit: top-dose activity change, negative = inhibition, most hits filed as inhibitors; purified TGR, DTNB reduction, TNB absorbance 405 nm; further: on the % scale 0 is the no-effect control and ±100 the full control effect; nearly all actives have a fitted effect of over 60% in size
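TGR 20 nM + NADPH 100 uM (dispensed conc.), cpd preinc 15 min RT; start with NADPH (500 uM addition) then DTNB (15 mM addition). Kinetic TNB absorbance, 405 nm filter. Four-parameter Hill fit across titration.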
AMA1 RON2 block – disrupts binding of P. falciparum AMA1 to RON2; AlphaScreen AMA1-biotinylated RON2 peptide binding; Potency, µM (top dose mostly 58.2 µM), inactives show at the highest dose activity change, negative = inhibition, most hits filed as inhibitors; 360,000 tested, 0.2% active; AID 720542;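 further: 0% = vehicle wells and -100% = peptide control; nearly all actives have a fitted effect of over 45% in size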
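AMA1 (3D7) with his tag at 25 nM final met compounds first, then biotinylated RON2 peptide at 25 nM; detection used donor plus acceptor beads, 10 µg/mL apiece, read by AlphaScreen after 30 min at room temperature.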
The depositor's hits bear a star; ? = inconclusive; . = no result given; [ ] = another dose, or the depositor's remark. Rows were chosen to be rich in hits. Some 11% of all compounds tested hit in one or more screens of this group. Unless noted, the call rests on the fitted dose curve; in most records, active means well fitted curve in the direction sought with a large enough effect; inconclusive means small, poorly fitted or top-dose-only effect, or another doubt; inactive means no such curve, though single readings can be large; an effect the other way counts as inactive or inconclusive. Potency means the concentration at half of the fitted maximal effect.

SMILES | Pf growth 96h | Pf growth 48h | NS1 inh | Sm TGR inh | AMA1 RON2 block
COc1cc(/C=N/NC(=O)C23CC4CC(CC(C4)C2)C3)cc(Br)c1O | -21.1% | 7.5% | -12.7% | -18.1% | 25.8%
Cc1csc2nc(O)c(C(=O)NC3CCCCC3)c(=O)n12 | 5.86µM* | 11.7µM* | . | -12.4% | 25.2%
Cn1cnc([N+](=O)[O-])c1NC(C)(C)C | 6.1% | . | 2.9% | 4.8% | -4.6%
O=C(NCCc1ccccc1)/C(=C/c1ccco1)c1ccccc1 | 41.8% | 7.3% | -13.8% | 12.6µM* | -24.3%
COC(=O)[C@H](Cc1ccccc1)N1C/C=C\COc2c(Cl)cc(Cl)cc2S1(=O)=O | . | . | . | . | -4.5%
COC(C[C@@H]1O[C@@H]1[C@H](O)COCc1ccccc1)OC | -6.8% | 38.8% | -3.4% | -4.5% | 3.8%
COc1ccc(-n2c(SCc3ccc(C#N)cc3)nnc2-c2ccccn2)cc1 | ? | ? | -10.2% | -13.7% | 3.4%
CC(C)CCn1c(SCC(=O)Nc2ccccc2C(F)(F)F)nc2nccnc2c1=O | ? | ? | 1.9% | 22.4µM* | -7.8%
CCc1nnc(NC(=O)CSCc2cc(=O)n3nc(C)sc3n2)s1 | ? | 6.0% | -0.9% | -8.8% | -4.4%
O=C(CSc1nc2ccccc2c(=O)n1-c1ccc(F)cc1)Nc1ccc2c(c1)CCC2 | 9.28µM* | 9.28µM* | ? | 4.1% | -1.6%
Cc1ccc(F)c(S(=O)(=O)NC(=O)C2(C)CCN2C(=O)COc2ccc(Cl)cc2)c1 (centres undefined) | . | . | . | . | -1.9%
O=[N+]([O-])c1ccc(OCCO)c(P(=O)(c2ccccc2)c2ccccc2)c1 | 0.0% | 0.0% | -3.0% | 6.9% | -15.3%
COCC(=O)N1CCC(Oc2ccc(C(=O)N3C[C@@H](C)O[C@@H](C)C3)cc2)CC1 | ? | -3.0% | 13.6% | 39.8µM* | 6.8%
CCCCOC(=O)c1ccc(NC(=O)CC2NCCNC2=O)cc1 (centres undefined) | . | . | . | -1.1% | .
CN(CC(=O)Nc1ccc(N2CCOCC2)cc1)C(=O)CCNC(=O)c1ccccc1Cl | 26.0% | 2.2% | . | -12.2% | -21.3%
CCS(=O)(=O)N1CCN(c2ccc(C(=O)NC3C4CC5CC(C4)CC3C5)cc2[N+](=O)[O-])CC1 (centres undefined) | ? | 11.7µM* | -0.8% | 8.2% | -11.1%
CC(=O)Nc1cccc(-c2ccnc3c2CC(C(=O)NCC2CCOCC2)O3)c1 (centres undefined) | . | . | . | . | -6.8%
CC(=O)c1c(C)[nH]c(C(=O)CN2CCN(S(=O)(=O)c3ccccc3)CC2)c1C | 15.9% | 13.0% | . | 44.7µM* | 2.1%
Cc1ccc(NC(=O)CCS(=O)(=O)c2cccc3nonc23)c(Br)c1 | 3.0% | 9.8% | -9.6% | 31.6µM* | -17.4%
Cc1ccc(NC(=S)NNC(C)(C)C)cc1 | 5.86µM* | 13.1µM* | -39.8% | ? | 18.0%
COCCCn1c(SCC(=O)N2CCCC(C)C2)nnc1-c1ccco1 (centres undefined) | 0.586µM* | -5.4% | 0.6% | ? | -8.0%
CCn1c(SCC(=O)N2c3ccccc3Sc3ccccc32)nnc1-c1ccco1 | -12.3% | ? | 1.8%[9.22 µM] | 14.1µM* | -9.6%
COc1cccc(CN(C)C(=O)CN2C(=O)NC(c3ccccc3)(c3ccccc3)C2=O)c1OC | 11.7µM* | ? | . | -6.8% | -0.5%
Cc1ccc(N2C(=O)[C@@H]3[C@H](C2=O)C2c4ccccc4C=CN2[C@@H]3C(=O)c2ccco2)c(C)c1 (some centres undefined) | 15.8% | ? | -35.9% | ? | -13.8%
CCOC(=O)C1CCN(C(=O)c2ccc(OC3CCN(C(=O)COC)CC3)cc2)CC1 | 20.9% | 5.7% | 9.9% | -21.3% | 19.7%
SMILES | Pf growth 96h | Pf growth 48h | NS1 inh | Sm TGR inh | AMA1 RON2 block
CCN(CC)S(=O)(=O)c1ccc(C(=O)/C=C/c2ccc(-c3ccc([N+](=O)[O-])cc3)o2)cc1 | 19.1% | 2.7% | ? | 15.8µM* | -3.5%
CC1C/C(=C\c2ccccc2[N+](=O)[O-])c2nc3ccccc3c(C(=O)O)c2C1 (centres undefined) | ? | 0.4% | 3.3% | -14.4% | 0.3%
O=C(NCCCN1CCN(CCCNC(=O)c2cc([N+](=O)[O-])ccc2Cl)CC1)c1cc([N+](=O)[O-])ccc1Cl | ? | 4.65µM* | 3.4% | -8.6% | -6.6%
CCOC(=O)c1c(-c2ccccc2)csc1NC(=S)N(CC)CC | 5.22µM* | 11.7µM* | -3.2% | 0.9% | -1.3%
COc1ccc(C(=O)NCC(C)NC(=O)c2ccc(OC)c(Br)c2)cc1Br (centres undefined) | . | . | . | . | 9.3%
Cc1ccccc1-n1nc2c(c1NC(=O)c1c(-c3ccccc3Cl)noc1C)CSC2 | ? | 11.7µM* | 6.9% | -26.9% | -13.5%
CCOc1ccc(/C=N/NC(=O)C(O)c2ccccc2)c(O)c1 (centres undefined) | -19.6% | -15.2% | 0.5% | 2.3% | 94.5%
COc1cc(COc2ccc3c(C)c(Cc4ccccc4)c(=O)oc3c2)cc(OC)c1OC | ? | 8.28µM* | 5.9% | 15.6% | 6.1%
CCS(=O)(=O)N1CCN(c2ccc(C(=O)N3CCOCC3)cc2[N+](=O)[O-])CC1 | 8.3% | 1.8% | -5.3% | 27.9% | 4.7%
N=c1n(CC(=O)c2cccs2)c2ccccc2n1Cc1ccccc1 | 4.65µM* | ? | 12.9% | 6.1% | 10.2%
Cn1c(SCc2nnc(-c3ccccc3)o2)nc2ccccc21 | -10.1% | -9.8% | . | 6.6% | 6.2%
CC12CC3CC(C)(C1)CC(C(=O)NC1=NCCS1)(C3)C2 | 11.7µM* | . | -239.4% | 2.9% | 20.7%
CCC(C)(C)n1nnnc1C(c1cc2cc(C)ccc2[nH]c1=O)N1CCCC1 (centres undefined) | 14.7µM* | 0.0% | -5.5% | 20µM* | 8.2%
CCn1c(CCNC(=O)c2ccco2)nc2ccccc21 | 9.28µM* | -8.4% | 0.2% | -6.8% | -14.4%
CC(=O)c1ccc(/C=C/c2nc3ccccc3n2C)o1 | 199.8% | 159.0% | -4.2% | 3.55µM* | 0.0%
CCN(c1ccccc1)S(=O)(=O)c1cccc(C(=O)N2CCN(S(=O)(=O)c3ccccc3)CC2)c1 | 8.28µM* | ? | 15.1% | -9.2% | 9.2%
COc1cc(-c2ccc3sc(-c4ccsc4)c(C#CCO)c3c2)cc(OC)c1OC | ? | 11.7µM* | . | ? | -3.7%
Cc1ccc(S(=O)(=O)Nc2cccc(CP(=O)(c3ccccc3)c3ccccc3)c2)cc1 | 9.28µM* | 3.29µM* | -6.7% | 3.8% | 6.6%
CN(C)S(=O)(=O)c1ccc(N2CCCC2)c(C(=O)Nc2nc(-c3cc(F)ccc3F)cs2)c1 | ? | -14.9% | 24.4% | -7.6% | -9.0%
Cc1cccn2c(=O)c(C(=O)NCc3ccccc3Cl)c(O)nc12 | . | . | . | -2.6% | .
